# Laboratory results published in PubChem BioAssay (NCATS).
# Values without a mark were called inactive. Records with an inconclusive call do not appear. Entries that show only a call come without a potency. Calls of active or inactive are those of the source. Unless noted, calls follow the shape of the dose curve; as a rule, active = well fitted curve in the direction sought with a large enough effect; inconclusive = small, poorly fitted or top-dose-only effect, or another doubt; inactive = no such curve, though single readings can be large; an effect the other way counts as inactive or inconclusive.
# How the values were obtained:
# [1] = qHTS to identify inhibitors of the type 1 interferon - major histocompatibility complex class I in skeletal muscle: primary screen against the NCATS LOPAC collection (AID 1347405);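 also: lytic HiBiT luminescence reporting HLA-B protein level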
# Outline: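 After 24 h at 37 C with compounds (7-point, 1:4.3 dilutions, 46 uM top final) plus 4 ng/ml IFN-beta, luminescence from lytic HiBiT detection was measured. HLA-B*08:01 in C25cl48 myoblasts carried an endogenous C-terminal HiBiT tag; medium lacked dexamethasone.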
# [2] = qHTS to identify inhibitors of the type 1 interferon - major histocompatibility complex class I in skeletal muscle: primary screen against the NCATS Pharmaceutical Collection (AID 1347407);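 also: luminescence of HiBiT knocked into endogenous HLA-B as interferon-induced MHC class I level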
# Outline: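 Immortalized human myoblasts (C25cl48) with HiBiT knocked into endogenous HLA-B*08:01 were stimulated with 4 ng/ml IFN-beta and treated with compounds (8-point, 1:5, top 46 uM final) for 24 h at 37 C; HiBiT lytic luminescence read.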
# [3] = target: Protein phosphatase 1D (Homo sapiens) (UniProt O15297); test: RapidFire Mass Spectrometry qHTS Assay for Modulators of WT P53-Induced Phosphatase 1 (WIP1) (AID 1347424);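 also: amount of dephosphorylated VEPPL-S-QETFS peptide product formed by WIP1; series mostly up to about 63 µM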
# Chain of Protein phosphatase 1D (Homo sapiens) (O15297 whole entry, looked up): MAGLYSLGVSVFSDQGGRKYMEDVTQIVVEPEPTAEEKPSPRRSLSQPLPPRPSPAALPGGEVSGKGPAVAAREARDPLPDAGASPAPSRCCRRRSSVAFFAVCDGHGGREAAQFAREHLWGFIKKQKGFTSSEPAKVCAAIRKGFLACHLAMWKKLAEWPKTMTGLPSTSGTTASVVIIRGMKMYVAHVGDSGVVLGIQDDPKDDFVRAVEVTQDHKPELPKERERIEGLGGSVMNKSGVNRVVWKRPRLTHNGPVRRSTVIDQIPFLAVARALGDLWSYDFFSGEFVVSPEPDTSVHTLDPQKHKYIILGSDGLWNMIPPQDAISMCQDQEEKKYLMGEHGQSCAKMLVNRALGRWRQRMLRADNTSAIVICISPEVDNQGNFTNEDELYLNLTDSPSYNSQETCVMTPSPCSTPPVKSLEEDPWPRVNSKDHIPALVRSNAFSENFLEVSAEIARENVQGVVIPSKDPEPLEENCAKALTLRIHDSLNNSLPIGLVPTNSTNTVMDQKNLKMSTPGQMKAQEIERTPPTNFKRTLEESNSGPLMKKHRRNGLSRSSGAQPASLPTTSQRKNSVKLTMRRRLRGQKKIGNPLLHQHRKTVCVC
# Outline: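 RapidFire mass spectrometry measured dephosphorylated peptide after 5 min room-temperature reaction of 2 uM VEPPL-pS-QETFS with 10 nM WIP1 (50 mM Tris-HCl pH 7.5, 30 mM MgCl2, 0.1 mM EGTA, BSA), following 1 hr compound preincubation; 1 uM isotope-labelled product standard.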
# [4] = target: Protein phosphatase 1D (Homo sapiens) (UniProt O15297); test: Rhodamine-PBP qHTS Assay for Modulators of WT P53-Induced Phosphatase 1 (WIP1) (AID 1347425)
# Outline: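 The read-out is the change in Rhodamine-PBP fluorescence (f1 - f0, ex 525/em 598 nm) as Pi is released, read each minute for 11 min. Final reaction: 5 nM WIP1, 10 uM phosphopeptide VEPPL-pS-QETFS, 10 uM Rh-PBP, 50 mM Tris-HCl pH 7.5, 30 mM MgCl2. Compound was preincubated with enzyme for 1 hour at room temperature.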
# [5] = Validation qHTS assay for inhibitors of Activation Induced Cytidine Deaminase (AID): UDG Counterscreen signal (AID 1347427)
# Outline: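 Fluorescence at 560 nm excitation, 665 nm emission reports UDG signal after 250 mM NaOH (2x) addition and 30 min. Enzymes (AID 1 uM, UDG 2 U/mL, at 4/3x) preincubated 10 min with compound, then 4 h with 4x 250 nM DJC20/DJC23 substrate at room temperature.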
# [6] = target: Single-stranded DNA cytosine deaminase (Homo sapiens) (UniProt Q9GZX7); test: Validation qHTS assay for inhibitors of Activation Induced Cytidine Deaminase (AID): AID signal (AID 1347429)
# Chain of Single-stranded DNA cytosine deaminase (Homo sapiens) (Q9GZX7 whole entry, looked up): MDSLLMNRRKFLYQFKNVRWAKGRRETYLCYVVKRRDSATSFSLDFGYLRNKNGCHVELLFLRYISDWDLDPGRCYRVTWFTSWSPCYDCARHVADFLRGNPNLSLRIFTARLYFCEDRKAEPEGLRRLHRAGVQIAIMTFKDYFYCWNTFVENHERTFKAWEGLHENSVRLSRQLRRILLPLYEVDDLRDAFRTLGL
# Outline: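 Compounds (final up to 114 uM) preincubated with AID plus UDG; 250 nM DJC20/DJC23 substrate mix (4x stock) added, 4 hr at room temperature, then NaOH, 30 min. Read 1 fluorescence at 540 nm excitation, 590 nm emission.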
# [7] = Primary qHTS for inhibitors of La Crosse Virus (LACV) - induced cell death in SH-SY5Y cells (AID 1508616);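 also: top concentration of the series differs between compounds; higher means more rescue of cells from virus-induced death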
# Outline: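 Rescue of virus-induced death was read as ATPLite luminescence after 6 days at 37C, scaled between DMSO wells with LACV and without virus. Cells were SH-SY5Y, 6000/well, infected at 0.01 MOI after compound addition.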
# [8] = target: Calcium and integrin-binding protein 1 (Homo sapiens) (UniProt Q99828); test: Validation qHTS for Identification of Calcium Integrin Binding protein 1 (CIB1) Competitor (AID 1508618)
# Chain of Calcium and integrin-binding protein 1 (Homo sapiens) (Q99828 whole entry, looked up): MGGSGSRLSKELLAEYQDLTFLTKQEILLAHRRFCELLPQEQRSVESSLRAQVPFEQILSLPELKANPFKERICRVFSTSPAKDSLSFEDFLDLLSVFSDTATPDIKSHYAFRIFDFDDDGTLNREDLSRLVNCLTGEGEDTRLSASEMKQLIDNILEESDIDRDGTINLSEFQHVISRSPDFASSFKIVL
# Outline: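 CIB1-GST (1 uM final) incubated 15 min at room temperature with compounds (up to 114 uM), then FITC-labelled alphaIIb peptide (100 nM) added. FP read (Ex 480/Em 540) after 15 min, pH 7.4 buffer containing 5 mM CaCl2.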
# [9] = target: Calcium and integrin-binding protein 1 (Homo sapiens) (UniProt Q99828); test: Primary qHTS for Identification of Calcium Integrin Binding Protein 1 (CIB1) Competitor (AID 1508620);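 also: GST tagged CIB1 binding a fluorescein labelled alphaIIb integrin peptide tracer; top concentration of the series differs between compounds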
# Outline: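 CIB1-GST (1 uM final) and compound incubated 15 min at room temperature before adding FITC-alphaIIb peptide tracer (100 nM final). Competition for binding read by fluorescence polarization (ex 480, em 540) after another 15 min at room temperature.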
# [10] = Primary qHTS for small molecule stabilizers of the endoplasmic reticulum resident proteome: Secreted ER Calcium Modulated Protein (SERCaMP) assay (AID 1508630)
# Outline: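 The SH-SY5Y reporter protocol was run at 3 concentrations up to 38.3 uM (primary) or 11 concentrations (follow-up): 16 h compound, 100 nM thapsigargin for 4 h, then extracellular luciferase luminescence.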
# [11] = target: Cytochrome P450 2D6 (Homo sapiens) (UniProt P10635); test: Cytochrome P450 family 2 subfamily D member 6 (CYP2D6) small molecule antagonists: luciferase biochemical (cell-free) qHTS assay (AID 1645840; active = well fitted curve in the direction sought with a large enough effect in the repeat runs; an effect the other way counts as inactive or inconclusive; also: nearly all actives have a fitted effect of over 55% in size; also: potency is read from the fitted curve at half-maximal effect; as to activity change, negative = inhibition: series mostly up to about 57 µM)
# Chain of Cytochrome P450 2D6 (Homo sapiens) (P10635 whole entry, looked up): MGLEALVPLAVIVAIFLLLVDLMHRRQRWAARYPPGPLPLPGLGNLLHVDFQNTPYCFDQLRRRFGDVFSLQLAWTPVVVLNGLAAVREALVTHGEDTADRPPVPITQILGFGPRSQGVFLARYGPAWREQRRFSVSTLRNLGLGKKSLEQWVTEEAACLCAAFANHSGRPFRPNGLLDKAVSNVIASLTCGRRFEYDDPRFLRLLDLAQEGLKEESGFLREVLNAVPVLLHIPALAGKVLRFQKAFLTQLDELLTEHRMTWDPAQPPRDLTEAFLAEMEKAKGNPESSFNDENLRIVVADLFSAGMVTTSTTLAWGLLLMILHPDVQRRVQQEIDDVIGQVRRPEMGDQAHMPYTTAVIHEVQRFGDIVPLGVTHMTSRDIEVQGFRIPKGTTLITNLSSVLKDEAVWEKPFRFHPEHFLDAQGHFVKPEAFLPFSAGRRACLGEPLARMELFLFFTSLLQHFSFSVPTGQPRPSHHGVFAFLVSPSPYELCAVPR
# Outline: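 P450-Glo CYP2D6 system: proluciferin substrate converted by enzyme to luciferin, read by luminescence proportional to activity. Enzyme-substrate mix with compound 10 min at room temperature, then NADPH regeneration 1 h before detection reagent.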
# [12] = target: Cytochrome P450 3A4 (Homo sapiens) (UniProt P08684); test: Cytochrome P450 family 3 subfamily A member 4 (CYP3A4) small molecule antagonists: luciferase qHTS assay (AID 1645841; active = well fitted curve in the direction sought with a large enough effect in the repeat runs; an effect the other way counts as inactive or inconclusive; also: nearly all actives have a fitted effect of over 45% in size)
# Chain of Cytochrome P450 3A4 (Homo sapiens) (P08684 whole entry, looked up): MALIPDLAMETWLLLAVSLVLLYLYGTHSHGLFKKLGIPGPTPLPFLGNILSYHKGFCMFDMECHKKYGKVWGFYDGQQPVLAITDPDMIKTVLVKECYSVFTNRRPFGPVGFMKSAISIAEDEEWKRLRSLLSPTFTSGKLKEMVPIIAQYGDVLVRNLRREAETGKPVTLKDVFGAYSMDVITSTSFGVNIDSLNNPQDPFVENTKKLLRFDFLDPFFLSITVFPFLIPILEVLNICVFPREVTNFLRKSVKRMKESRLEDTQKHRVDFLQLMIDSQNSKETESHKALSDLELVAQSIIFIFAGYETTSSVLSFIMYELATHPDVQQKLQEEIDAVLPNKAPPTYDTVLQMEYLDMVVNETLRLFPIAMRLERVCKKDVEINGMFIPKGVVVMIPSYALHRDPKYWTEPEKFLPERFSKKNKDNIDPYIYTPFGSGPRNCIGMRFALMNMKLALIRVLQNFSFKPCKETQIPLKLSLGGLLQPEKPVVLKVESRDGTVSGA
# Outline: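 Luminescent CYP3A4 activity readout: compounds plus enzyme-substrate mix 10 min at room temperature, reaction started with NADPH regenerating system for 1 h, stopped with detection reagent, read after 20 min. Ketoconazole served as control.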
# [13] = A High-Content qHTS Against Drug Library for the Identification of Small Molecules that Inhibit DYT1 Early Onset Primary Dystonia-Associated Cell Pathology (AID 1645839; calls by dose curve; also: series mostly up to about 46 µM)
# Outline: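 High-content imaging quantified EGFP-TorsinA mislocalization in HEK293-derived cells inducibly expressing DYT1 mutant torsinA, after 48 h exposure to compound given together with tetracycline induction. Cell count served as a toxicity channel alongside %pathology.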
# [14] = target: Cytochrome P450 2C9 (Homo sapiens) (UniProt P11712); test: Cytochrome P450 family 2 subfamily C member 9 (CYP2C9) small molecule antagonists: luciferase biochemical (cell-free) qHTS assay (AID 1645842; active = well fitted curve in the direction sought with a large enough effect in the repeat runs; an effect the other way counts as inactive or inconclusive; also: nearly all actives have a fitted effect of over 55% in size; also: potency is read from the fitted curve at half-maximal effect; as to activity change, negative = inhibition: series mostly up to about 57 µM)
# Chain of Cytochrome P450 2C9 (Homo sapiens) (P11712 whole entry, looked up): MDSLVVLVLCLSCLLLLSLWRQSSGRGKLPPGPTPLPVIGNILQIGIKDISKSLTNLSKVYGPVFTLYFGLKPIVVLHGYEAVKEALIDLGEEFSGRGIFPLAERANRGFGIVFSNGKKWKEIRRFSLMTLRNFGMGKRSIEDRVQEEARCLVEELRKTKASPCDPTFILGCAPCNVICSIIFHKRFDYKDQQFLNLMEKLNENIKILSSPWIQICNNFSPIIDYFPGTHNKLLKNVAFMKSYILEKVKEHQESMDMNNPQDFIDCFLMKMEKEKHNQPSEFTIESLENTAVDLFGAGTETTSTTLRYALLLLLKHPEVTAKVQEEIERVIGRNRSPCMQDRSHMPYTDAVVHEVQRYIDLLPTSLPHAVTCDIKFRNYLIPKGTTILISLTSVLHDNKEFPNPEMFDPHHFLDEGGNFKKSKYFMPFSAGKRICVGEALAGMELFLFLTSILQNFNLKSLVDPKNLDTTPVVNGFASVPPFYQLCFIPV
# Outline: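 P450-Glo CYP2C9 system: proluciferin substrate with enzyme in mix containing 0.4% BSA, 10 min at room temperature, then NADPH regeneration solution added and incubated 1 h at 37C. Detection reagent stopped reaction; luminescence read after 20 min as RLU.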
# [15] = target: Papain (Carica papaya) (UniProt P00784); test: Primary qHTS assay for inhibitors of the protease papain (AID 1645873);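 also: papain turnover of Z-FR-AMC read as the AMC fluorescence gain over 10 min; series mostly up to about 50 µM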
# Chain of Papain (Carica papaya) (P00784 whole entry, looked up): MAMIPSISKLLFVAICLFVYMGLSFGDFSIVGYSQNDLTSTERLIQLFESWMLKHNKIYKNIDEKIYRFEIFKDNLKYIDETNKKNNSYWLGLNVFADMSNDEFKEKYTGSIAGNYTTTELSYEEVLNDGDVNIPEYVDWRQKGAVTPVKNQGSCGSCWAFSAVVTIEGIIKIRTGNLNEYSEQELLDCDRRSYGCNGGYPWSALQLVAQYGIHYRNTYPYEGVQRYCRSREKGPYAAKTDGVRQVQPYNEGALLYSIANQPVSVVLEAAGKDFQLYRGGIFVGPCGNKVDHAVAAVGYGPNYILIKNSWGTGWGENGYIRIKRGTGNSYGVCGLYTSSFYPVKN
# [16] = Cell Viability qHTS for small molecule stabilizers of the endoplasmic reticulum resident proteome (AID 1508629); details: cell viability counter-screen, 100 nM thapsigargin for final 4 h;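 also: human SH-SY5Y neuroblastoma cells carrying the GLuc-SERCaMP reporter; compound exposure about 46 h in total before the viability read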
# [17] = qHTS for inhibitors of adenylyl cyclases using a fission yeast platform: a pilot screen against the NCATS LOPAC library (AID 1347410)
# Outline: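 S. pombe CHP2027 (AC9-GNAS-PDE4D2) carrying a PKA-repressed fbp1-GFP reporter was exposed to LOPAC compounds (final up to 57 µM) for 18 h at 30C in the dark, in EMM with histidine, lysine and uracil; GFP gain-of-signal read by laser scanning cytometry.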
smiles,measurement,setting,value
CN(C)[C@@H]1C(=O)C(C(N)=O)=C(O)[C@@]2(O)C(=O)C3=C(O)c4c(O)ccc(Cl)c4[C@@H](O)[C@H]3C[C@@H]12,Potency,[1],inactive
same,Potency,[2],inactive
same,Potency,[3],inactive
same,outcome,[4],inactive
same,outcome,[5],inactive
same,Potency,[6],inactive
same,Potency,[7],inactive
same,outcome,[8],inactive
same,Potency,[9],inactive
same,Potency,[10],inactive
same,Potency,[11],inactive
same,outcome,[12],inactive
CC(C(=O)O)c1ccc(CC2CCCC2=O)cc1 (configuration not stated),Potency,[1],inactive
same,Potency,[2],inactive
same,Potency,[3],inactive
same,outcome,[4],inactive
same,outcome,[5],inactive
same,Potency,[6],inactive
same,Potency,[7],inactive
same,outcome,[8],inactive
same,Potency,[9],inactive
same,Potency,[10],inactive
same,Potency,[13],inactive
same,Potency,[11],inactive
same,outcome,[12],inactive
same,Potency,[14],inactive
same,Potency,[15],inactive
CN(C)C(=O)Oc1cccc([N+](C)(C)C)c1,Potency,[1],inactive
same,Potency,[2],inactive
same,Potency,[3],inactive
same,outcome,[4],inactive
same,outcome,[5],inactive
same,Potency,[6],inactive
same,Potency,[7],inactive
same,outcome,[8],inactive
same,Potency,[9],inactive
same,Potency,[10],inactive
same,Potency,[13],inactive
same,Potency,[11],inactive
same,Potency,[14],inactive
same,Potency,[15],inactive
CC1=NS(=O)(=O)c2cc(Cl)ccc2N1,Potency,[1],inactive
same,Potency,[2],inactive
same,Potency,[3],inactive
same,outcome,[4],inactive
same,outcome,[5],inactive
same,Potency,[6],inactive
same,Potency,[7],inactive
same,outcome,[8],inactive
same,Potency,[9],inactive
same,Potency,[10],inactive
same,Potency,[13],inactive
same,Potency,[11],inactive
same,Potency,[14],inactive
same,Potency,[15],inactive
Cc1nc2ccccn2c(=O)c1CCN1CCC(C(=O)c2ccc(F)cc2)CC1,Potency,[1],inactive
same,Potency,[2],inactive
same,Potency,[3],inactive
same,outcome,[4],inactive
same,outcome,[5],inactive
same,Potency,[6],inactive
same,Potency,[7],inactive
same,outcome,[8],inactive
same,Potency,[9],inactive
same,Potency,[10],inactive
same,Potency,[13],inactive
same,Potency,[11],2.19 µM (active)
same,Potency,[14],inactive
O=C(CCCN1CCC(O)(c2cccc(C(F)(F)F)c2)CC1)c1ccc(F)cc1,Potency,[1],inactive
same,Potency,[2],inactive
same,Potency,[3],inactive
same,outcome,[4],inactive
same,outcome,[5],inactive
same,Potency,[6],inactive
same,Potency,[7],inactive
same,outcome,[8],inactive
same,Potency,[9],inactive
same,max response,[16],-8.14%
same,Potency,[13],inactive
same,Potency,[14],inactive
same,Potency,[15],inactive
Brc1c(NC2=NCCN2)ccc2nccnc12,Potency,[1],inactive
same,Potency,[2],inactive
same,outcome,[17],inactive
same,outcome,[4],inactive
same,outcome,[5],inactive
same,Potency,[7],inactive
same,outcome,[8],inactive
same,Potency,[9],inactive
same,Potency,[10],inactive
same,Potency,[11],21.9 µM (active)
same,Potency,[14],inactive
same,Potency,[15],inactive
CC[N+](C)(C)c1cccc(O)c1,Potency,[1],inactive
same,Potency,[2],inactive
same,outcome,[17],inactive
same,outcome,[4],inactive
same,outcome,[5],inactive
same,Potency,[7],inactive
same,outcome,[8],inactive
same,Potency,[9],inactive
same,Potency,[10],inactive
same,Potency,[11],inactive
same,Potency,[14],inactive
same,Potency,[15],inactive
NC(Cc1ccc(Cl)cc1)C(=O)O (configuration not stated),Potency,[1],inactive
same,"activity change, negative = inhibition",[2],1.91% [at 0.727 µM]
same,"activity change, negative = inhibition",[3],4.3% [at 0.505 µM]
same,"activity change, negative = inhibition",[4],-2.63% [at 0.575 µM]
same,outcome,[5],inactive
same,Potency,[6],inactive
same,Potency,[7],inactive
same,outcome,[8],inactive
same,"activity change, negative = inhibition",[9],-1.79% [at 1.07 µM]
same,Potency,[10],inactive
same,"% pathology change, negative = correction",[13],-28% [at 0.369 µM]
same,"activity change, negative = inhibition",[11],5.71% [at 0.91 µM]
same,"activity change, negative = inhibition",[14],10.6% [at 0.91 µM]
same,Potency,[15],inactive
CN(C)C(=O)Oc1ccc[n+](C)c1,Potency,[1],inactive
same,Potency,[2],inactive
same,Potency,[3],inactive
same,outcome,[4],inactive
same,outcome,[5],inactive
same,Potency,[6],inactive
same,Potency,[7],inactive
same,outcome,[8],inactive
same,Potency,[9],inactive
same,Potency,[10],inactive
same,Potency,[13],inactive
same,Potency,[11],inactive
same,Potency,[14],inactive
same,Potency,[15],inactive
O=C(CCNNC(=O)c1ccncc1)NCc1ccccc1,Potency,[1],inactive
same,Potency,[2],inactive
same,Potency,[3],inactive
same,outcome,[4],inactive
same,outcome,[5],inactive
same,Potency,[6],inactive
same,Potency,[7],inactive
same,outcome,[8],inactive
same,Potency,[9],inactive
same,Potency,[10],inactive
same,Potency,[13],inactive
same,Potency,[11],15.5 µM (active)
same,Potency,[14],5.49 µM (active)
same,Potency,[15],inactive
